# Compound activity deposited in PubChem by National Center for Advancing Translational Sciences (NCATS).
# The list is not random: actives were taken first. Their share in the collection is about 9.2%.
# ELG1 DNA repair = qHTS screen for small molecules that inhibit ELG1-dependent DNA repair in human embryonic kidney (HEK293T) cells expressing luciferase-tagged ELG1. 330,000 tested, 2.3% active. HEK293T ELG1-luciferase reporter, luminescence, 16 h; DNA damage induced by 5-fluorouridine. Potency, µM (top dose mostly 46.1 µM), most hits filed as inhibitors; further: nearly all actives have a fitted effect of over 55% in size
#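 In this reporter screen, reduction of luminescence relative to DMSO vehicle indicated activity. Compounds and 5-fluorouridine were added together to 2,000 cells per well, incubated for 16 hr at 37 °C, then developed with ONE-Glo.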
# Rab9 prom act = qHTS Assay for Rab9 Promoter Activators | Huh7 Rab9 promoter-luciferase reporter, luminescence, 24 h | 320,000 tested, 2.8% active | AID 485297, 2010 | Potency, µM (series often up to 9.22 µM), hits mostly activators; further: nearly all actives have a fitted effect of over 60% in size
#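 Stable Rab9-luc Huh7, 1500 cells/well, 2 h settle; cmpd in DMSO, 24 h, 37 °C/5% CO2; luciferase reagent 10 min RT; luminescence.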
# ELG1 genotoxic = qHTS screen for small molecules that induce genotoxicity in human embryonic kidney (HEK293T) cells expressing luciferase-tagged ELG1. HEK293T ELG1-luciferase reporter, luminescence, 16 h. Potency, µM (titrated, usually from 46 µM), most hits filed as activators. 330,000 tested, 1.3% active; further: nearly all actives have a fitted effect of over 60% in size
#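 Screening used a luciferase reporter fused to human ELG1 in HEK293T cells. Luminescence was read on a CCD plate imager after 16 hr exposure and 30 min ONE-Glo incubation.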
# NPC1 promoter act = qHTS Assay for NPC1 Promoter Activators; Potency, µM (doses to about 9.22 µM), most hits filed as activators; 320,000 tested, 2.4% active; Huh7 NPC1 promoter luciferase reporter, 24 h; further: nearly all actives have a fitted effect of over 60% in size
#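 Quantitative HTS used a cell-based reporter: Huh7 cells stably bearing the NPC1 promoter upstream of luciferase were treated with compounds for 24 h, and promoter activation was read as luminescence.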
# FLuc counter = qHTS profiling assay for firefly luciferase inhibitor/activator using purifed enzyme and Km concentrations of substrates (counterscreen for miR-21 project) | purified FLuc, Km substrates, luminescence inhibition | Potency, µM (titrated, usually from 57.5 µM), most hits filed as inhibitors | Luciferin 4-monooxygenase (Photinus pyralis), P08659 | 360,000 tested, 6.9% active; further: nearly all actives have a fitted effect of over 55% in size
# Target sequence (P08659 whole entry, looked up): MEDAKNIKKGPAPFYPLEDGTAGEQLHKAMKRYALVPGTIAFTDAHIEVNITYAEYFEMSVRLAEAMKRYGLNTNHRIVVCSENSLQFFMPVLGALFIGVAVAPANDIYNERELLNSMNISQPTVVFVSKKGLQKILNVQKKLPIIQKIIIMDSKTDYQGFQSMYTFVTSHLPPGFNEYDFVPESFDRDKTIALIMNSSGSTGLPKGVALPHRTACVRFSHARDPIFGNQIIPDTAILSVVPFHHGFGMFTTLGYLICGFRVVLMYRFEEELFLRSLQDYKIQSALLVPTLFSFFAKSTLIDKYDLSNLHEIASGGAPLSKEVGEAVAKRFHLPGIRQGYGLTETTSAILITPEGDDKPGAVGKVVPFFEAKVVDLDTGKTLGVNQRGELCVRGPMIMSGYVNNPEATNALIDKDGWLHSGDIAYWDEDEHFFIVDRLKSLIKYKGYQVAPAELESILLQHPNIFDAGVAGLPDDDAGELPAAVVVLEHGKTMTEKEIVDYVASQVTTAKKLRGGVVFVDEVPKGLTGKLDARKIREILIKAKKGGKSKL
#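 Purified P. pyralis luciferase (10nM final) with 10uM D-luciferin and 10uM ATP (Km levels) in 50mM Tris acetate pH 7.5, 10mM Mg acetate, 0.01% Tween-20, 0.05% BSA; qHTS 6-point titration, ~60 µM downward; luminescence read.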
# SMN2 splice enh = qHTS Assay for Enhancers of SMN2 Splice Variant Expression; AID 1458, 2008; 210,000 tested, 2.8% active; HEK293 SMN2-luciferase splicing reporter, luminescence, 30-36 h; Potency, µM (doses to about 46.1 µM), actives largely listed as activators; further: nearly all actives have a fitted effect of over 55% in size
#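 HEK293 cells carry an SMN2 […]–luciferase reporter in which exon 7 inclusion puts luciferase in frame. Cells were plated 10-12 h before compound addition, then incubated 30-36 h at 37C. ONE-Glo luminescence was read; sodium butyrate at 4.5 mM final served as control.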
# A number is an active result; . = inactive; ? = inconclusive; / = no result given; [ ] = another dose, or the depositor's remark. The call rests on the fitted dose curve; in most records, active means well fitted curve in the direction sought with a large enough effect; inconclusive means small, poorly fitted or top-dose-only effect, or another doubt; inactive means no such curve, though single readings can be large; an effect the other way counts as inactive or inconclusive.
SMILES,ELG1 DNA repair,Rab9 prom act,ELG1 genotoxic,NPC1 promoter act,FLuc counter,SMN2 splice enh
CCOc1cc(/C=C/C(=O)c2ccc(OC)c(CN3CCOCC3)c2)cc(Br)c1O,18µM,.,.,.,.,/
CNS(=O)(=O)c1cn(CC(=O)NCc2ccccc2OC)cc1S(=O)(=O)NC,.,.,.,.,.,/
CCCCc1c(O)nc2sc3cc(OC)ccc3n2c1=O,?,.,?,.,10.7µM,.
O=C(NCCS(=O)(=O)N1CCN(c2ccccc2F)CC1)c1ccc(Br)cc1,.,.,.,.,.,/
Nc1nc2ccccc2n1/N=C/c1ccc2c(c1)OCO2,?,3.98µM,?,2µM,10.7µM,/
O=C(N/N=C/c1ccc(Cl)cc1Cl)c1cccc(F)c1,?,2µM,?,1.8µM,3.4µM,?
Cc1ccc(-c2csc(Nc3ccccn3)n2)cc1,?,1µM,0.82µM,0.708µM,0.601µM,/
Cc1cc(C)nc(SCc2csc(-c3ccccc3)n2)n1,?,1.4µM,4.6µM,2.5µM,3.4µM,5µM
O=C(c1scc2c1CCCC2)N1CCCCC1,.,.,.,.,.,.
O=C(Nc1nc(-c2cc3ccccc3oc2=O)cs1)c1ccco1,.,.,.,.,?,.
O=C(CSc1ncnc2nc[nH]c12)c1ccc(Cl)cc1,.,.,.,.,.,/
Cc1cc(N/N=C/c2cccc([N+](=O)[O-])c2)nc(-n2nc(C)cc2C)n1,.,.,.,.,.,/
Clc1ccc(/C=C/c2ncc3ccccn23)cc1,?,1µM,?,1.6µM,6.7µM,/
CCOc1ccccc1CNC(=O)C1CCN(S(=O)(=O)c2ccc3[nH]c(=O)ccc3c2)CC1,/,/,/,/,.,/
COc1ccc(OC)c(CC(=O)Nc2ccc3c(c2)CCC3)c1,.,.,.,.,.,/
CC(C)Oc1ccc(C(CCN)C2CCCCC2)cc1 (stereo not given),?,.,.,.,.,/
Brc1ccc(-c2csc(/N=C/N3CCOCC3)n2)cc1,?,?,18µM,?,15µM,.
COc1ccc(NC(=O)c2ccc(COc3ccccc3)o2)c(OC)c1,.,.,.,.,.,/
Cc1ccc(C(=O)Nc2ccc3ncccc3c2)cc1,?,0.1µM,?,?,0.11µM,/
O=C(CCC1CCCCC1)Nc1ccccc1-c1ccccc1,.,.,.,.,.,.
Cc1occc1C(=O)Nc1ccc2c(c1)OCO2,?,2.8µM,21µM,3.5µM,24µM,13µM
C=CCN(CC=C)C(=O)c1ccc(OC2CCN(C(C)=O)CC2)c(OC)c1,?,.,.,.,.,/
O=C(COc1ccc(Cl)cc1)NCCCNC(=O)c1ccncc1,.,.,.,.,.,/
C/C(=N\Nc1nc2ccccc2c(=O)n1O)c1ccco1,?,3.16µM,?,.,10.7µM,/
O=C(NN1C(=O)/C(=C/c2ccc(O)c(O)c2)SC1=S)c1ccccc1,.,.,.,.,?,/
SMILES,ELG1 DNA repair,Rab9 prom act,ELG1 genotoxic,NPC1 promoter act,FLuc counter,SMN2 splice enh
CC1CC(C)CN(C(=O)Nc2ccc(Br)cc2)C1 (stereo not given),.,.,.,.,?,.
COc1ccc(/C=N/NC(=O)c2nc(-c3ccccc3)cc(-c3ccccc3)n2)cc1,6.5µM,.,.,.,2.7µM,.
O=C(CSc1nc2ccccc2s1)c1ccc(O)cc1O,?,.[1.84 µM],.,?,13µM,/
CCOC(=O)Cc1nn(C)c(=O)c2ccccc12,.,.,.,.,.,5.6µM
Cc1ccc(NC2CCCCC2NS(=O)(=O)c2ccccc2)c(C)c1 (stereo not given),.,.,.,.,.,/
COc1cc2cc(CCCOC(=O)CCC(=O)O)oc(=O)c2cc1OC,.,.,.,.,.,/
Cc1scc(C(=O)N/N=C/c2ccco2)c1C,?,2.8µM,?,?,11µM,11µM
O=C(N/N=C/c1ccc2c(c1)OCO2)c1ccc(Cl)cc1Cl,.,.,.,.,?,/
COCCCN1C(=O)c2ccc(C(=O)Nc3ccccc3OC)cc2C1=O,.,.,.,.,.,.
CCOC(=O)c1csc(NC(=O)c2cc(OC)c(OC)c(OC)c2)n1,5.8µM,.,.,.,.,.
COc1ccc(N=Nc2nc3ccc(Br)cc3n2C)cc1,?,2.51µM,.,2.82µM,0.379µM,?
CC1(C)CC2CC(C)(CN2C(=O)c2ccc([N+](=O)[O-])cc2[N+](=O)[O-])C1 (stereo not given),.,.,.,.,.,.
C/C(N)=C(/C#N)C(=O)CSc1nnc(-c2ccc3c(c2)OCO3)o1,?,0.1µM,0.581µM,0.282µM,0.269µM,1.12µM
CN(C(=O)CSc1nnnn1-c1ccccc1)C1CCS(=O)(=O)C1 (stereo not given),.,.,.,.,.,.
CC1CCCC(C)N1C(=O)COC(=O)C1CCN(S(=O)(=O)c2c(Cl)cccc2Cl)CC1 (stereo not given),.,.,.,.,.,/
COc1ccc2cc(C(N)=O)c(=Nc3ccccc3)oc2c1,?,1.6µM,?,3.5µM,.,.
CCOc1ccc(N/C=C/C(=O)c2ccc(OC)cc2)c([N+](=O)[O-])c1,?,1.1µM,?,0.4µM,0.85µM,.
CCOC(=O)C1=C(O)c2ccccc2C(=O)/C1=C\c1ccc(CC)cc1,.,.,.,.,3.4µM,?
CCOc1ccc(CNC(=O)CCCn2ccc3cc(S(=O)(=O)N4CCCC4)ccc32)cc1,.,.,.,.,16.9µM,/
Cc1sc(NC(=S)Nc2ccc(F)cc2)c(C(N)=O)c1C,.,.,.,.,.,/
COc1cccc(NC(=O)Nc2nnc(Cc3ccccc3)s2)c1,.,.,.,.,.,/
CCCCCCOC(=O)C(C#N)c1nc2ccccc2nc1N1CCOCC1 (stereo not given),?,.,.,.,.,.
O=C(Nc1ccc2ccccc2n1)c1ccc(Cl)cc1,?,0.631µM,?,1µM,2.13µM,/
COC(=O)Oc1ccccc1C(=O)O,/,/,/,/,/,.
